An excerpt weighted towards active compounds, which were near 3.3% of everything screened.
SMARCA2 activ: SMARCA2 (BRM) function activators, primary screen, cell-based, luminescence, high throughput; MG213 cells, MMTV-luciferase reporter, dexamethasone, overnight; activation, % at 9.1 µM; 370,000 tested, 1% active; in the data active = activation above about 7.8%
esBAF inh: Bmi1 luciferase reporter increase in mESCs, primary screen, esBAF inhibitor project, mouse ES cells, Bmi1 luciferase knock-in, single point | 24 h; 100% = twice the neutral-well signal | reporter increase, % at 12.5 µM | 350,000 tested, 2% active | AID 602393, 2012; in the data active = activation above about 40%; inconclusive = no clear call, values can overlap the other calls;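 also: a rise in the Bmi1 reporter signal indicates esBAF inhibition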
Jurkat NFkB inh: inhibitors of induced NF-kB luciferase reporter, primary screen, TCR NF-kB activation inhibitor project, cell-based, luminescence, uHTS; 330,000 tested, 0.53% active; Jurkat, PMA/ionomycin-induced NF-kB luciferase reporter; inhibition, % at 4 µM; in the data active = inhibition above about 50%
697 NFkB inh: inhibitors of PMA/ionomycin-induced NF-kB reporter, 697 cells, primary screen, B-cell NF-kB inhibitor project, cell-based, luminescence, uHTS; 330,000 tested, 0.33% active; 697 B-cell NF-kB luciferase reporter, 16 h; inhibition, % at 4 µM; in the data active = inhibition above about 35%
Gli-Sufu antag: Gli-Sufu pathway antagonists, primary screen, luciferase luminescence, Sufu-KO-LIGHT cells, uHTS. Sufu-KO-LIGHT fibroblasts, Gli luciferase reporter luminescence. inhibition, % at 5 µM. 340,000 tested, 0.74% active;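 active = inhibition above about 55%, limit read from the data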
Numbers stand for hits; . = inactive; ? = inconclusive; / = not tested or not shown.

SMILES | SMARCA2 activ | esBAF inh | Jurkat NFkB inh | 697 NFkB inh | Gli-Sufu antag
COc1ccc(C(=O)O/N=C(\N)c2ccc(OC)c(OC)c2)c(OC)c1 | / | 56.1 | . | . | .
COc1ccc(C)cc1NC(=O)CSc1nnc(-c2ccc(Br)cc2)o1 | . | . | . | . | .
O=C(c1cc(-c2cccc(O)c2)on1)N1CCCC1 | . | . | . | . | .
COCCN1Cc2cc3cc(C)ccc3nc2SC1=Nc1cccc(OC)c1 | . | 48.9 | . | . | .
CS(=O)(=O)c1ccc2nc(NC(=O)C3CC3)sc2c1 | . | / | . | . | .
COc1ccc(C(=O)Nc2ccc(NC(=O)c3cccc(OC)c3)cn2)cc1 | . | . | . | . | .
Cc1ccc(NC(=O)c2ccc(CSc3ccccn3)cc2)cc1 | . | 50 | . | . | .
CN1C[C@H](O)COC[C@H]2O[C@@H](CC(=O)NC3CCC3)CC[C@@H]21 | / | . | / | / | /
O=c1c2ccccc2ncn1CCCOc1ccccc1[N+](=O)[O-] | . | 62 | . | . | .
C[C@@H]1CN([C@@H](C)CO)C(=O)Cc2cc(NS(=O)(=O)c3ccc(F)cc3)ccc2O[C@@H]1CN(C)C(=O)Nc1ccc(F)cc1 | / | . | / | / | /
O=C(O)/C=C/c1cnc2ccccc2n1 | . | . | . | . | .
OC(c1cccc(Cl)c1)c1nc(-c2cnc3ccccc3c2)cs1 (stereo not drawn) | . | . | / | / | /
COc1ccc(/C(N)=C/C(=O)C(C)(C)C)cc1 | . | 58 | . | . | .
OC(c1ccc(F)c(F)c1)c1nc(-c2ccc3ccccc3c2)cs1 (stereo not drawn) | . | 68 | / | / | /
COc1ccc2nc(/N=C\N(C)C)sc2c1 | . | . | . | . | .
CCn1c(O)c(C=NC2CCCC2)sc1=S | . | 45 | . | . | .
CCNC(=O)C[C@H]1CC[C@@H]2[C@H](COC[C@H](O)CN2C(=O)C2CC2)O1 | / | . | / | / | /
O=C(C1CCC(C(=O)N2CCc3ccccc32)CC1)N1CCc2ccccc21 (stereo not drawn) | . | . | . | . | .
CSc1ncc(C(=O)Nc2ccc(C(C)=O)cc2)c(-c2ccccc2)n1 | . | 61 | . | . | .
COc1ccc(CCNC(=O)C2CC(c3cccc([N+](=O)[O-])c3)=NO2)cc1 (stereo not drawn) | . | 70.0 | . | . | .
Cc1ccc(NC(=O)c2cc(F)c(F)cc2Cl)nc1 | . | 44 | . | . | .
Cc1nn2c(N)c(-c3ccccc3)cnc2c1-c1ccccc1 | . | 50.1 | . | . | .
O=C(N/N=C/c1ccccn1)c1ccc(N/N=C/c2ccccn2)cc1 | . | / | . | . | .
CCc1c(C)nc2ncnn2c1Nc1ccc(C(C)=O)cc1 | . | 48 | . | . | .
CCOC(=O)CN1C(=O)S/C(=C/c2ccc3c(c2)n(C)c(=O)n3C)C1=O | . | 46 | . | . | .
SMILES | SMARCA2 activ | esBAF inh | Jurkat NFkB inh | 697 NFkB inh | Gli-Sufu antag
N#CCC(=O)Nc1ccc(C(=O)OCC(=O)NC(=O)Nc2ccc3c(c2)OCCO3)cc1 | . | 61 | . | . | .
COc1cccc(/C=N/Nc2nc3ccccc3[nH]2)c1O | . | 62.1 | . | . | .
COc1ccccc1NC(=O)NC(N)=O | . | . | . | . | .
CO[C@@H]1CN(C)C(=O)c2cc(NC(=O)Nc3c(C)noc3C)ccc2OC[C@H](C)N(CCC(F)(F)F)C[C@H]1C | / | . | / | / | /
Cc1ccc(S(=O)(=O)N(C)C[C@H]2Oc3ccc(NS(C)(=O)=O)cc3C(=O)N([C@@H](C)CO)C[C@@H]2C)cc1 | / | . | / | / | /
C[C@@H]1CN([C@H](C)CO)C(=O)c2cc(C3=CCCC3)cnc2O[C@@H]1CN(C)Cc1ccccc1C(=O)O | / | . | / | / | /
CC1CCc2c(sc3ncn(CCO)c(=O)c23)C1 (stereo not drawn) | . | 53 | . | . | .
COc1ccccc1-c1ccc([C@H]2[C@@H](CO)N(C(=O)NC3CCCCC3)[C@H]2C#N)cc1 | / | 59.4 | / | / | /
COc1ccc(C(=O)Nc2ccc(Cl)c(Cl)c2)c(OC)n1 | . | 66 | . | . | .
CC(=O)c1c(C)nc2ccccc2c1N | . | . | . | . | .
Cc1cc(C)nc(-n2nc(C)c(Sc3ccc(F)cc3)c2N)n1 | . | 137.4 | / | / | .
Cc1noc(C)c1NC(=O)N(C)C[C@H]1Oc2ccc(NC(=O)CCC(F)(F)F)cc2CC(=O)N([C@@H](C)CO)C[C@H]1C | / | . | / | / | /
O=C(Nc1ccccc1)SC1CCCCC1 | . | 83 | / | / | .
